Results reported in ChEMBL document CHEMBL4888484, “Replenishing the malaria drug discovery pipeline: Screening and hit evaluation of the MMV Hit Generation Library 1 (HGL1) against asexual blood stage Plasmodium falciparum ,using a nano luciferase reporter read-out” (2022).
About 420 (8.8%) of roughly 4,800 compounds showed an effect of 50% or more. The entries come from a sample that favours strong results as a whole.

The compounds below were run on Plasmodium falciparum (assay: Confirmatory screen in NF54 nanoGlo assay, in single point, at 2uM, 72h). Conditions: timepoint 72 hour.
Assay type: functional, Erythrocyte

Compared with `CCc1ccc(NC(=O)[C@H]2CCCN(c3nc4cccnc4n(Cc4ccccc4)c3=O)C2)cc1`, `C[C@H]1CCCN(c2nc(-c3ccccn3)nc3ccccc23)C1` is higher in “% Inhibition” value: -6% for the first, 97% for the second.

First: FC(F)(F)C1CN(c2nc(-c3ccccn3)nc3c2CCC3)C1
Second: C[C@H]1CCN(c2nc(-c3ccccn3)nc3c2CCC3)C1
The “% Inhibition” value of the first is lower: 67% for the first, 91% for the second.

Going from `C[C@H]1CCCN(S(=O)(=O)NCC(=O)Nc2ccccn2)C1` to `Cc1cccc(OCc2nn3c([C@H]4CCCN(S(C)(=O)=O)C4)nnc3s2)c1`, the “% Inhibition” value rises from -15% to -6%.

First: O[C@H]1Cc2ccccc2[C@H]1Nc1nc(-c2ccccn2)nc2c1CCNC2
Second: c1ccc(CCNc2nc(-c3ccccn3)cs2)cc1
The “% Inhibition” value of the first is higher: 13% for the first, 12% for the second.

Going from `CN(C)Cc1ccc(O)c(CCc2ccccc2)n1` to `CNc1nc(NCCc2ccccc2)nc2ccccc12`, the “% Inhibition” value rises from 29% to 80%.

First: C[C@@]12CCCCN1CCCc1c2[nH]c2ccccc12
Second: C[C@H](Nc1nc(N2CCCCC2)nc2ccccc12)c1ccccc1
The “% Inhibition” value of the first is lower: -15% for the first, -1% for the second.

First: CCOc1cc(Cl)ccc1C(=O)NC1CCN(C[C@H]2CCOC2)CC1
Second: COc1c[nH]c(C(=O)NC2CCN(Cc3ccccc3)CC2)cc1=O
The “% Inhibition” value of the first is lower: 1% for the first, 5% for the second.

First: FCCn1ncnc1CN1CCCCC[C@H]1C1CCCCC1
Second: CCc1ccc(CN2C(=O)c3c(C(=O)OC)ncn3C[C@@]2(C)C(=O)NC2CCCCCC2)cc1
The “% Inhibition” value of the first is higher: 4% for the first, 1% for the second.

First: CCN(CC)CC(O)COc1c(Br)cc(C(C)(C)c2cc(Br)c(OCC(O)CN(CC)CC)c(Br)c2)cc1Br (configuration not stated)
Second: CCCN(CCC)CCN1C(=O)[C@@H]2C(C(=O)Nc3cc(Cl)cc(Cl)c3)[C@@H]3C=C[C@]2(O3)C1C(=O)NC1CCCCC1 (some centres not stated)
The “% Inhibition” value of the first is higher: 99% for the first, -3% for the second.

Compared with `O=C(CNC(=O)[C@H]1CC[C@H](CNS(=O)(=O)c2ccccc2)CC1)N1CCN(c2ccccc2)CC1`, `CNC(=O)c1cc(N2CCN(c3ncc(C(F)(F)F)cc3Cl)CC2)ccc1NC(=O)c1ccccc1Cl` is higher in “% Inhibition” value: 4% for the first, 7% for the second.

First: O=C(Nc1nc2ccc(F)cc2s1)c1cccc2c(Br)cccc12
Second: COc1ccc2ccccc2c1C(=O)Nc1ccc(N2CCN(C)CC2)c(Cl)c1
The “% Inhibition” value of the first is lower: -1% for the first, 5% for the second.

Going from `C=CCN1C(=O)OC(C)(CCC=C(C)C)C1(C)O` (configuration not stated) to `Cc1cc(-c2nnc3n2CC(C)(C)CC3)c(C)o1`, the “% Inhibition” value falls from 9% to 2%.

First: CN1CCCN(c2ccnc3ccsc23)CC1
Second: Cc1cc(CN(C)Cc2nccn2C)ccc1N1CCCCC1
The “% Inhibition” value of the first is higher: 2% for the first, -1% for the second.

Going from `Cc1nccc(N(C)C2CC(Oc3ccccc3)C2(C)C)n1` (configuration not stated) to `CC1(C)Cc2nc3ccccc3c(NCc3ccccc3)c2[C@@H](O)C1`, the “% Inhibition” value rises from -5% to 44%.

First: Cc1nn2c(C(F)F)cc(-c3ccc4c(c3)OCO4)nc2c1Cl
Second: Cc1nn(CCc2nnc(-c3ccc4c(c3)OCO4)o2)c(C)c1Cl
The “% Inhibition” value of the first is lower: -5% for the first, -3% for the second.

Going from `Cc1cc(C)c(S(=O)(=O)N2CCC(C)(C(=O)NCc3ccc4c(c3)OCO4)CC2)cc1C` to `COc1ccc(-c2cc3n(n2)C[C@@](C)(C(=O)NCc2ccccc2)N(Cc2ccc4c(c2)OCO4)C3=O)cc1`, the “% Inhibition” value rises from 3% to 63%.

Compared with `C[C@@]1(C(=O)NCc2ccccc2)Cn2nc(-c3ccccc3)cc2C(=O)N1c1ccc2c(c1)OCCO2`, `COc1ccc(-c2cc3n(n2)C[C@@](C)(C(=O)NCc2ccccc2OC)N(c2cccc(OC)c2)C3=O)cc1` is lower in “% Inhibition” value: 58% for the first, 49% for the second.

Compared with `CCc1ccc(CN2C(=O)c3c(C(=O)OC)ncn3C[C@@]2(C)C(=O)NC2CCCC2)cc1`, `CCc1ccc(-c2cc3n(n2)C[C@@](C)(C(=O)NC2CCCCC2)N(c2cc(C)cc(C)c2)C3=O)cc1` is higher in “% Inhibition” value: -6% for the first, 74% for the second.

First: O=C(CCn1nc(-c2ccc(Br)cc2)ccc1=O)NCc1ccc2c(c1)OCO2
Second: COc1cccc(-c2ccc(=O)n(CCC(=O)N3CCN(Cc4ccc5c(c4)OCO5)CC3)n2)c1
The “% Inhibition” value of the first is lower: -4% for the first, 1% for the second.

First: O=C(O)Cc1sc(-c2ccccc2)nc1O
Second: O=C(Cc1ccccc1)Nc1c2c(nc3c1CCC3)CCCC2
The “% Inhibition” value of the first is lower: 1% for the first, 3% for the second.

Going from `CC(=O)Nc1cc(NC(=O)c2cccc[n+]2[O-])c(F)cc1F` to `O=C(Nc1nncs1)c1cccc(C(=O)Nc2nncs2)n1`, the “% Inhibition” value rises from -2% to 68%.

Going from `COC(=O)c1[nH]c(C)cc1NC(=O)C1=CCCCCC1` to `Cc1cc(NC(=O)C(=O)NC2CC(C)CC(C)(C)C2)n(-c2nc3c(c(=O)[nH]2)CCC3)n1` (configuration not stated), the “% Inhibition” value rises from -2% to 90%.

Compared with `O=C(Nc1nncs1)NC(C1CC1)C1CC1`, `COc1cccc2nc(C[C@H]3CN(CC(C)C)CC[C@H]3CC(=O)O)[nH]c12` is lower in “% Inhibition” value: 0% for the first, -9% for the second.

Going from `Cc1ccc(-c2csc(NC(=O)c3cccc(C(=O)Nc4nc(-c5ccc(C)cc5C)cs4)n3)n2)c(C)c1` to `Cc1cc(C)cc(Nc2nc(C)cc(=O)n2CC(=O)Nc2ccc(C)cc2Br)c1`, the “% Inhibition” value falls from -1% to -8%.

First: CCOC(=O)c1c(C(F)(F)F)[nH]n2c(C(F)F)nnc12
Second: CCOC(=O)c1cc(-c2ccccc2)n(NC(=O)COc2ccc(Cl)cc2)c1C
The “% Inhibition” value of the first is higher: -3% for the first, -11% for the second.

First: CCOc1ccc2ccccc2c1C(=O)Nc1cc(C)nn1-c1nc2c(c(=O)[nH]1)CCC2
Second: COc1ccc(OC)c(NC(=O)Cn2cnc3nc(N4CCOCC4)ncc3c2=O)c1
The “% Inhibition” value of the first is higher: 94% for the first, 8% for the second.

First: Cc1ccc2c(c1)ncc1c(-c3ccccc3)nn(-c3ccc(F)cc3)c12
Second: NS(=O)(=O)c1ccc(CCNc2nc(-c3ccccc3)nc3ccccc23)cc1
The “% Inhibition” value of the first is lower: -5% for the first, -2% for the second.

First: COc1ccc(NC(=O)Cc2c(C)nn(-c3nc(C)cs3)c2O)c(OC)c1
Second: CCCc1cc(-c2nc(-c3ccc(-n4nc(C)cc4N)cc3)no2)n(C)n1
The “% Inhibition” value of the first is lower: -7% for the first, 48% for the second.

Compared with `CCN(C)C1(CNC(=O)c2ccc(-c3cc(F)ccc3O)cc2)CCCC1`, `O=C1c2ccccc2[C@@H](Nc2ccc3c(c2)OCCO3)N1c1ccccn1` is lower in “% Inhibition” value: 26% for the first, -17% for the second.

Compared with `c1coc(CNc2nc(Nc3cccc4ccccc34)nc3ccccc23)c1`, `CNc1nc(NCc2ccccc2)nc2ccccc12` is higher in “% Inhibition” value: 20% for the first, 78% for the second.

Going from `CNc1nc(Nc2ccc3c(c2)OCCO3)nc2ccccc12` to `Cc1ccc(-c2nc3ncccn3c2Nc2ccc3c(c2)OCCO3)o1`, the “% Inhibition” value falls from 95% to -8%.
